Most compounds without a hit are left out; they make up all but 5.7% or so of the library.
A549 viability: kills or reduces viability of A549 cells in Nrf2 counter-screen; A549 ARE-Fluc cells, CellTiter-Fluor viability, 18-24 h; actives 0.16% (n = 390,000); Potency, µM (top dose mostly 46 µM), usual class: inhibitors
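Cytotoxicity counterscreen: CellTiter-Fluor fluorescence was measured in A549 ARE_Fluc cells after 18-24 h of compound exposure in a concentration series. The subsequent BugLite luminescent read reports ARE-luciferase activity.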
Giardia kill: kills Giardia lamblia; activity change, % at 7.66 µM, hits read low; Giardia lamblia trophozoite viability; actives 0.15% (n = 340,000); AID 540267; in the data active means activity change below about -80%; inconclusive means between about -30% and that limit;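 further: parasites exposed to compound for two days anaerobically before the ATP read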
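Anaerobic 48 hrs incubation at 37 deg C of 100 trophozoites/well with test compounds; ATPLite 1-Step luminescence, 15-30 min RT, reports cellular ATP as viability.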
PI4K2A block: blocks human PI4K2A kinase activity | AID 1346378 | activity change, negative = inhibition, % at 76.9 µM | purified PI4K2A, ADP-Glo luminescence, 1 h; active compounds read low | actives 0.13% (n = 420,000) | Q9BTU6; in the data active means activity change below about -50%; inconclusive means mostly about -30% to -49%
Target sequence (Q9BTU6 whole entry, looked up): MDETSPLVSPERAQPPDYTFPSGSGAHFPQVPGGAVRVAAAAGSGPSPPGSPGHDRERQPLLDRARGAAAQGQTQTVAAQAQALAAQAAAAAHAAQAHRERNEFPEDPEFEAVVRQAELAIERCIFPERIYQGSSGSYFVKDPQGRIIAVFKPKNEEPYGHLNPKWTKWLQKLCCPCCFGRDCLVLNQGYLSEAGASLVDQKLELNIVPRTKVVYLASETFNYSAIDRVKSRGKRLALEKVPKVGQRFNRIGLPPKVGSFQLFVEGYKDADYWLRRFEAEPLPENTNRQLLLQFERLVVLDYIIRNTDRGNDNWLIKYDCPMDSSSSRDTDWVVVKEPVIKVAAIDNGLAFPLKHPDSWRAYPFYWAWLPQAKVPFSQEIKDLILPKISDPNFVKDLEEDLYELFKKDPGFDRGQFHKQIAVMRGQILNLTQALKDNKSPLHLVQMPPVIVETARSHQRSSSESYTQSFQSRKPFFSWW
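Compounds are screened against recombinant PI4K2A using PI as substrate and ATP, the latter dispensed at 300 microM. Reactions run one hour at ambient temperature before ADP-Glo detection; full inhibition defined by wells lacking enzyme.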
KB-V1 cytotox: KB-V1 MDR subline cytotoxicity | KB-V1 MDR cells viability, CellTiter-Glo, 72 h | Potency, µM (titrated, usually from 46.1 µM), actives largely listed as cytotoxic | actives 3.4% (n = 400,000) | AID 1347076; further: nearly all actives have a fitted effect of over 60% in size
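qHTS viability screen in drug-selected KB-V1 MDR cells: 72 h compound treatment at 37 degrees C, ATP luminescence end point.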
KB-3-1 cytotox: KB-3-1 parental cell cytotoxicity | Potency, µM (titrated, usually from 46.1 µM), usual class: cytotoxic | KB-3-1 viability, CellTiter-Glo ATP luminescence, 72 h | actives 1.4% (n = 400,000); further: nearly all actives have a fitted effect of over 60% in size
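Viability of parental KB-3-1 cells, measured by CellTiter-Glo luminescence, followed a 72 h incubation at 37 °C with pinned compounds in phenol-red-free DMEM containing 10% FBS.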
Nrf2 inh: inhibitors of Nrf2 signaling | Potency, µM (top dose mostly 46 µM), usual class: inhibitors | actives 2.1% (n = 360,000) | A549 ARE-Fluc reporter, luciferase luminescence, 18-24 h | AID 504444; further: nearly all actives have a fitted effect of over 60% in size
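Reporter: ARE-Fluc in A549. Exposure: 18-24 h, 37 °C, 5% CO2, 5% FBS OPTI-MEM. Readouts: fluorescent cytotoxicity (CellTiter-Fluor), then luminescent Nrf2 signal after BugLite.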
Numbers stand for hits; . = inactive; ? = inconclusive; / = no result given. Unless noted, the call rests on the fitted dose curve; in most records, active means well fitted curve in the direction sought with a large enough effect; inconclusive means small, poorly fitted or top-dose-only effect, or another doubt; inactive means no such curve, though single readings can be large; an effect the other way counts as inactive or inconclusive.

SMILES	A549 viability	Giardia kill	PI4K2A block	KB-V1 cytotox	KB-3-1 cytotox	Nrf2 inh
Cc1nn(CCC(=O)NNC(=O)Nc2ccccc2F)c(C)c1[N+](=O)[O-]	/	/	.	/	/	/
Cc1noc(C)c1-c1ccc2ncnc(NC(C)c3ccccc3)c2c1 (centres undefined)	.	/	/	/	/	23.1µM
COc1ccc(-c2onc3ccc(Br)cc23)cc1	.	.	.	.	.	.
COc1ccc(NC(=O)c2ccc(-c3ccccc3)cc2)cc1NS(=O)(=O)c1ccc(F)cc1	.	.	.	.	.	15µM
O=C(Nc1ccc(Cl)c(Cl)c1)Nc1nccs1	.	.	.	4.1µM	4.6µM	?
N#Cc1ccc(Cn2nnc(-c3ccc(N4CCOCC4)cc3)n2)cc1	/	/	.	/	/	/
C=CCn1c(SCc2c(C)noc2C)nc2sc3c(c2c1=O)CCCCC3	.	.	.	?	.	16.4µM
O=C(Nc1cccc(F)c1)N1CCc2nc(NCc3cccc(Oc4ccccc4)c3)ncc2C1	/	/	.	18µM	?	/
CCOc1ccc(OCC)c(NC(=O)Cn2nc(CC)n3c(cc4sccc43)c2=O)c1	.	/	.	.	.	.
O=C(Nc1cccc(-c2cn3ccccc3n2)c1)c1cccc(Cl)c1	?	.	.	9.2µM	.	?
CC(C)Cn1nc(C(=O)NCc2ccccc2CN2CCCC2)c2ccccc2c1=O	.	.	.	5.8µM	.	.
CCOc1ccc(C2=Nc3ccccc3C(c3ccc(N4CCOCC4)cc3)=NN2)cc1	.	.	.	4.1µM	16µM	.
Clc1ccc(-c2nnc3c4ccccc4nc(N4CCOCC4)n23)cc1Cl	?	.	.	2.6µM	.	.
O=C(Cn1nnc(-c2ccccc2)n1)Nc1cccc(S(=O)(=O)N2CCCC2)c1	.	.	.	.	.	16.4µM
COc1cccc(C2=Nn3c(nnc3-c3ccccc3C)SC2)c1	.	/	/	/	/	?
CCCNc1nc(Nc2ccc(C)cc2)nc(N2CCCC2)n1	.	.	.	4.1µM	?	?
CC(=O)N1c2cc(S(=O)(=O)N3CCN(c4ccccc4F)CC3)c(Br)cc2CC1C (centres undefined)	/	/	.	/	/	/
O=C(CCSc1ccccc1)Nc1ccccc1C(=O)N1CCCC1	.	.	.	?	?	.
CCc1c(C)sc2c1CCN(Cc1cccc(OC)c1)C2c1ccccc1 (centres undefined)	?	/	.	.	?	/
CC1CN(S(=O)(=O)c2cc(C(=O)N(C)Cc3cccs3)ccc2Cl)CC(C)O1 (centres undefined)	.	.	.	10.3µM	.	?
COc1cc2c(NC3CCN(C)CC3)nc(N3CCCN(C)CC3)nc2cc1OCCCC(C)C	/	/	/	.	?	/
COc1ccc(-c2nc3cc(NC(=O)c4ccc(C)cc4)ccc3o2)cc1Cl	.	/	.	?	?	.
CN(C)CCN(C)Cc1ccccc1Sc1cccc2ccccc12	.	.	.	23µM	?	.
COC(=O)[C@@H]1[C@H]2SC(C)(C)[C@H](C(=O)OC)N2C(=O)N1Cc1cc2ccccc2n1S(=O)(=O)c1ccccc1	/	/	/	.	.	/
O=C(Nc1ccc(N2CCCC2)c(Cl)c1)c1ccc([N+](=O)[O-])o1	?	?	.	?	?	?
SMILES	A549 viability	Giardia kill	PI4K2A block	KB-V1 cytotox	KB-3-1 cytotox	Nrf2 inh
COc1ccccc1-c1nc(-c2ccccn2)no1	.	?	-64	?	?	?
Oc1ccc(Br)cc1C1C=C(c2ccc3c(c2)OCO3)NC(c2c(F)cccc2Cl)N1 (centres undefined)	.	.	/	/	/	.
Cc1ccc(N2C(=O)CS(=O)(=O)C23C(=O)N(Cc2ccccc2F)c2ccccc23)cc1Cl (centres undefined)	.	/	.	.	.	.
Cc1ccccc1C(=O)N1CCC(Oc2cccnc2)CC1	/	/	.	/	/	/
Cn1c(=NC(=O)c2ccco2)sc2ccccc21	.	?	.	16.4µM	?	?
CCCCN(C)C(=O)CSc1nnc(-c2cc(OC)c(OC)c(OC)c2)o1	/	/	.	/	/	/
Cc1ccc(C)c(Nc2cc(C)nc(-c3ccccc3O)n2)c1	.	.	.	.	2.6µM	.
Cc1ccc(-c2cn(-c3ccc(SC(F)F)cc3)c3[n+]2CCC3)cc1	.	.	.	.	2.06µM	?
Cn1c(SCc2ccc(F)cc2)nc2ccc(C(=O)NCc3cccc(Cl)c3)cc21	.	/	.	.	.	20.6µM
Cc1ccccc1CN(CC(=O)Nc1cccc([N+](=O)[O-])c1)S(=O)(=O)c1ccc(Cl)cc1	.	.	.	5.8µM	.	?
O=C(COc1ccc2ccc(=O)oc2c1)Nc1ccc(CN2CCOCC2)cc1	.	.	.	.	.	.
CN(C)c1oc(-c2ccccc2Cl)nc1P(=O)(c1ccccc1)c1ccccc1	?	.	.	7.3µM	?	?
O=C(OC12CCCN(C1)/C(=C/c1ccc(Cl)cc1)C2)c1cccc(F)c1 (centres undefined)	/	/	.	/	/	/
COC(=O)NCC(c1ccco1)N1CCN(c2ccccc2)CC1 (centres undefined)	.	.	.	.	.	.
O=C(Cc1ccc2ccccc2c1)Nc1nnc(-c2ccncc2)s1	/	/	/	.	.	/
Cc1ccccc1CNC(=O)c1cccc2c1C(=O)N(Cc1cccnc1)C2	/	/	.	/	/	/
Cc1ccc(C=Nc2ccccc2C(N)=O)cc1	.	?	.	5.8µM	7.3µM	?
COc1ccc(C2C(=O)N(C3CCCCC3)CC(=O)N2C2CCCCC2)cc1 (centres undefined)	.	.	.	.	.	.
COc1cccc(-n2nnc3c(=O)n(Cc4ccccc4Cl)cnc32)c1	.	.	.	18µM	.	.
COc1cc2nc(C3CCC3)nc(N3CCN(c4ccccc4OC)CC3)c2cc1OC	?	.	.	7.3µM	.	18µM
CCN(CC(=O)Nc1ccc(NC(C)=O)cc1)C(=O)COc1ccc2ccccc2c1	.	.	.	.	.	.
O=C(O)c1ccc(C=Nn2c(-c3ccc(F)cc3)n[nH]c2=S)cc1	/	/	.	/	/	/
COc1ccc2c(c1)c[n+](C)c1c3cc(OC)c(OC)cc3ccc21	/	/	.	.	2.9µM	/
C=C1C=C(C(F)F)n2ncc(C(=O)N3CCN(c4ccccn4)CC3)c2N1	/	/	/	.	.	/
Cc1ccc(S(=O)(=O)ON2C(=O)c3cccc4cccc(c34)C2=O)cc1	.	.	.	.	.	.
CCOC(=O)N1CCN(CCC(=O)c2ccc(Br)cc2)CC1	.	.	.	.	.	.
O=C(CSc1ccc2c(c1)OCCO2)Nc1ccc(Br)cc1	.	.	.	.	.	23.1µM
CCOc1ccc(CCN2C(=S)N([C@@H](Cc3ccc(O)cc3)CN3CCCC3CN3C(=S)NC[C@@H]3Cc3ccc(O)cc3)C[C@@H]2CC(C)C)cc1 (some centres undefined)	.	.	.	.	?	16.4µM
CCC(C)NCCCCOc1ccc(Cl)cc1C (centres undefined)	.	.	.	16.4µM	.	.
